# Data from PubChem BioAssay.
# The source made the active and inactive calls.
# Columns and labels:
# [1] = test system: Plasmodium falciparum Sir2 (PF13_0152, Sir2A); test: Plasmodium falciparum Sir2A binding compounds – biochemical, small-molecule microarray, 635 nm fluorescence, primary screen (AID 1098); conditions: fluorescence 635 nm, higher = more signal;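 further: score merges spot fluorescence intensity with its signal-to-noise ratio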
# [2] = probe aDKK1 binding to arrayed compounds – biochemical, biotinylated probe, 635/667 nm fluorescence, primary screen (AID 1099); conditions: small-molecule microarray, higher = more signal;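 further: score merges 667nm spot fluorescence with signal to noise across triplicate slides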
# [3] = probe aCHRDL2 binding to arrayed compounds – biochemical, biotinylated probe, 635/667 nm fluorescence, primary screen (AID 1100); conditions: small-molecule microarray, higher = more signal
# [4] = change in splice reporter luminescence, either direction, cell-based, HEK293, spliceosome inhibition project, primary screen (AID 1101); conditions: HEK293 splicing luciferase reporter, 24 h, higher = more signal, called active from +8 up or from −8 down;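 further: HEK293 cells carrying a splicing-competent luciferase reporter gene; test concentration not given here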
# [5] = molecular target: Fibroblast growth factor 10 (Homo sapiens) (UniProt O15520); test: compounds binding fibroblast growth factor 10 – biochemical, small-molecule microarray, 635 nm fluorescence, primary screen (AID 1102); conditions: FGF10 binding, fluorescence 635 nm, higher = more signal
# [6] = test system: glycogen synthase kinase-3 (GSK3A per assay name; protocol says GSK3B); test: compounds binding glycogen synthase kinase-3 – biochemical, small-molecule microarray, 635 nm fluorescence, GSK3A, primary screen (AID 1103); conditions: fluorescence 635 nm, higher = more signal; further: the record names both GSK3A and GSK3B
# [7] = molecular target: Epidermal growth factor receptor (Homo sapiens) (UniProt P00533); test: compounds binding epidermal growth factor receptor – biochemical, small-molecule microarray, 635 nm fluorescence, primary screen (AID 1104); conditions: EGFR binding, higher = more signal;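 further: score merges 667 nm emission intensity with spot signal to noise over triplicate slides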
# [8] = molecular target: Follistatin-related protein 3 (Homo sapiens) (UniProt O95633); test: compounds binding follistatin-related protein 3 – biochemical, small-molecule microarray, 635 nm fluorescence, primary screen (AID 1105); conditions: FSTL3 binding, higher = more signal;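 further: score merges emission near 667 nm and signal to noise per printed spot across three slides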
# [9] = molecular target: Dickkopf-related protein 1 (Homo sapiens) (UniProt O94907); test: small molecules binding DKK1 protein – biochemical, small-molecule microarray, 635 nm fluorescence scan, primary screen (AID 1106); conditions: higher = more signal;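 further: score merges emission near 667 nm with signal to noise over three replicate slides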
# [10] = test system: Inhibin beta A chain (activin A); test: small molecules binding activin A – biochemical, small-molecule microarray, 635 nm fluorescence scan, primary screen (AID 1107); conditions: INHBA, higher = more signal;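 further: mouse activin A protein probed at 4.33 µg/mL on printed slides; score merges bound-protein fluorescence near 667 nm with spot signal-to-noise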
# [11] = test system: Human papillomavirus type 1a protein E7 (residues 44-93); test: small molecules binding HPV E7 44-93 – biochemical, small-molecule microarray, residues 44-93, 635 nm fluorescence, primary screen (AID 1108); conditions: fluorescence 635 nm, higher = more signal;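 further: E7 fragment applied at 1 µg/mL in TBST for 1 h at 4 C; score combines spot fluorescence with its signal to noise ratio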
# [12] = hepatitis C replication reporter changes, two-sided – Huh7 cells, luciferase reporter, HCV replication inhibitor project, primary screen (AID 1109); conditions: Huh7 HCV replicon luciferase reporter, 48 h; higher = more signal;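 further: huh7 hepatoma cells harbouring a luciferase neomycin HCV replicon reporter; luciferase luminescence as measure of HCV replicon replication; test concentration not given here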
# [13] = molecular target: Left-right determination factor 2 (Homo sapiens) (UniProt O00292); test: small molecules binding LEFTY2 protein – biochemical, small-molecule microarray, 635 nm fluorescence scan, primary screen (AID 1110); conditions: higher = more signal
# [14] = molecular target: Calmodulin-1 (Homo sapiens) (UniProt P0DP23); test: small molecules binding calmodulin-1 with EGTA – biochemical, small-molecule microarray, Cy5-labelled CALM1, profiling panel (AID 1111); conditions: Cy5-CALM1 binding fluorescence, higher = more signal;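 further: labelled calmodulin applied in Tris saline Tween buffer holding calcium plus EGTA and DTT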
# [15] = molecular target: Calmodulin-1 (Homo sapiens) (UniProt P0DP23); test: small molecules binding Ca-loaded calmodulin-1 – biochemical, small-molecule microarray, Cy5-labelled CALM1, plus calcium, artefact control for SMM control-protein annotation, profiling panel (AID 1112); conditions: Cy5-CALM1 binding fluorescence, higher = more signal;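 further: score merges spot fluorescence with signal to noise from triplicate slides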
# [16] = probe aWnt5a binding to arrayed compounds – biochemical, biotinylated probe, 635/667 nm fluorescence, primary screen (AID 1113); conditions: small-molecule microarray, higher = more signal;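 further: score merges 667 nm fluorescence intensity with signal-to-noise per printed feature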
# [17] = probe aShh binding to arrayed compounds – biochemical, biotinylated probe, 635/667 nm fluorescence, primary screen (AID 1114); conditions: small-molecule microarray, higher = more signal;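 further: probe is biotin-labelled aShh protein from a stem cell growth factor screen; measures binding of labelled protein to compounds printed on the slide; score merges feature fluorescence at 667 nm with signal-to-noise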
# [18] = probe aNog binding to arrayed compounds – biochemical, biotinylated probe, 635/667 nm fluorescence, primary screen (AID 1115); conditions: small-molecule microarray, higher = more signal;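 further: probe is biotinylated aNog protein used at 0.15 µg/mL for 1 h at 4 C; z-score combines 667 nm fluorescence of each spot with its signal to noise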
# [19] = molecular target: Torsin-1A-interacting protein 1 (Homo sapiens) (UniProt Q5JTV8); test: compound microarray binding of lysate hLAP1 – cell lysate, small-molecule microarray, COS7 lysate, 635/667 nm fluorescence, primary screen (AID 1116); conditions: 635 nm fluorescence, higher = more signal
# [20] = molecular target: Alpha-bungarotoxin (Bungarus multicinctus) (UniProt P60615); test: compounds binding labelled alpha-BTX control protein – biochemical, small-molecule microarray, Alexa647 label, 635/667 nm fluorescence, artefact control for SMM control protein annotation, profiling panel (AID 1117); conditions: alpha-BTX-A647 binding fluorescence, higher = more signal
# Chain of Alpha-bungarotoxin (Bungarus multicinctus) (P60615 whole entry, looked up): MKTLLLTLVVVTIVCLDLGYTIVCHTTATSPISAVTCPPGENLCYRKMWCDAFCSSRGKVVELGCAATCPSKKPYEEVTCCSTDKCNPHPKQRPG
# Chain of Dickkopf-related protein 1 (Homo sapiens) (O94907 whole entry, looked up): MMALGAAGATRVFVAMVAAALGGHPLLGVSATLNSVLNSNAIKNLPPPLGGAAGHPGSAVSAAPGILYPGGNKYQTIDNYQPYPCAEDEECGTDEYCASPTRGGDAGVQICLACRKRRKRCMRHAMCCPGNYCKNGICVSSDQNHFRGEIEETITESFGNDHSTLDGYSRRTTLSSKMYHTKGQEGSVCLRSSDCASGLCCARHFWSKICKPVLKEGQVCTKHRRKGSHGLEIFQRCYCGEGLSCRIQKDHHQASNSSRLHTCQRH
# Chain of Left-right determination factor 2 (Homo sapiens) (O00292 whole entry, looked up): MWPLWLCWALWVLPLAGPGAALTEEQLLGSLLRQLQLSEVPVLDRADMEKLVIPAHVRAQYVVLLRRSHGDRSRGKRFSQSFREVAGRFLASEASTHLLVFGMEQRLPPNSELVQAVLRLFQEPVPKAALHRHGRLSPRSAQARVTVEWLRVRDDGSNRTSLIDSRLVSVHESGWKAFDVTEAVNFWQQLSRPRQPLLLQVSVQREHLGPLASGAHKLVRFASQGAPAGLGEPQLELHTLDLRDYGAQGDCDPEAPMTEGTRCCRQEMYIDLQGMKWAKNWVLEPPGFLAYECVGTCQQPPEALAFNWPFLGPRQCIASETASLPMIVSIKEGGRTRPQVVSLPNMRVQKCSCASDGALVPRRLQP
# Chain of Follistatin-related protein 3 (Homo sapiens) (O95633 whole entry, looked up): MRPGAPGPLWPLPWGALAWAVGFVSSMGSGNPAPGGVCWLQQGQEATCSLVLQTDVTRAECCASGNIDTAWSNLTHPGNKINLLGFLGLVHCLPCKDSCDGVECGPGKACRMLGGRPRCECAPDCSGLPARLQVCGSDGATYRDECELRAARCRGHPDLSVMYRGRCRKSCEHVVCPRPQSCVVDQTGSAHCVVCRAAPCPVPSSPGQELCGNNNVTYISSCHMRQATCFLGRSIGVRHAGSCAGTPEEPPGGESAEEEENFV
# Chain of Fibroblast growth factor 10 (Homo sapiens) (O15520 whole entry, looked up): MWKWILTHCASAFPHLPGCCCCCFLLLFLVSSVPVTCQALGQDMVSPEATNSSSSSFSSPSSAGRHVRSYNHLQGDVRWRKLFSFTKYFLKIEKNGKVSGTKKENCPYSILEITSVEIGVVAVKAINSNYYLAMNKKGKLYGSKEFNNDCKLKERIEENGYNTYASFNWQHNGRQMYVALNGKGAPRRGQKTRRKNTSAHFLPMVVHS
# Chain of Torsin-1A-interacting protein 1 (Homo sapiens) (Q5JTV8 whole entry, looked up): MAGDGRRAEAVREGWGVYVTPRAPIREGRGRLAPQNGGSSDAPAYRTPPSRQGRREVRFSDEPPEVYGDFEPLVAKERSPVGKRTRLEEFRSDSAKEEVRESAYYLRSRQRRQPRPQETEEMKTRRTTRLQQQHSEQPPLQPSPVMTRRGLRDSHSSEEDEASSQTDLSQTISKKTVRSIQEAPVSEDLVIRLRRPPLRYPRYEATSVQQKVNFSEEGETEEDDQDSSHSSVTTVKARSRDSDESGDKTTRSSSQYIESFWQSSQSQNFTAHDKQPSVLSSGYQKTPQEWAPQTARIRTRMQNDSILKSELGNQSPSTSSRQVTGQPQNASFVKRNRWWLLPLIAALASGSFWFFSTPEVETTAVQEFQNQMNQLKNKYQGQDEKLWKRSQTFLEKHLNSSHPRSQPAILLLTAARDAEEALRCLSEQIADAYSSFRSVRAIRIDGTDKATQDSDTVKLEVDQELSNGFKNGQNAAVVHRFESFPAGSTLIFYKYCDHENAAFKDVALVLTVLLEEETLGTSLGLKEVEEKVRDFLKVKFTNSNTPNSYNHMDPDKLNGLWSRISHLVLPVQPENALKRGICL
# Chain of Epidermal growth factor receptor (Homo sapiens) (P00533 whole entry, looked up): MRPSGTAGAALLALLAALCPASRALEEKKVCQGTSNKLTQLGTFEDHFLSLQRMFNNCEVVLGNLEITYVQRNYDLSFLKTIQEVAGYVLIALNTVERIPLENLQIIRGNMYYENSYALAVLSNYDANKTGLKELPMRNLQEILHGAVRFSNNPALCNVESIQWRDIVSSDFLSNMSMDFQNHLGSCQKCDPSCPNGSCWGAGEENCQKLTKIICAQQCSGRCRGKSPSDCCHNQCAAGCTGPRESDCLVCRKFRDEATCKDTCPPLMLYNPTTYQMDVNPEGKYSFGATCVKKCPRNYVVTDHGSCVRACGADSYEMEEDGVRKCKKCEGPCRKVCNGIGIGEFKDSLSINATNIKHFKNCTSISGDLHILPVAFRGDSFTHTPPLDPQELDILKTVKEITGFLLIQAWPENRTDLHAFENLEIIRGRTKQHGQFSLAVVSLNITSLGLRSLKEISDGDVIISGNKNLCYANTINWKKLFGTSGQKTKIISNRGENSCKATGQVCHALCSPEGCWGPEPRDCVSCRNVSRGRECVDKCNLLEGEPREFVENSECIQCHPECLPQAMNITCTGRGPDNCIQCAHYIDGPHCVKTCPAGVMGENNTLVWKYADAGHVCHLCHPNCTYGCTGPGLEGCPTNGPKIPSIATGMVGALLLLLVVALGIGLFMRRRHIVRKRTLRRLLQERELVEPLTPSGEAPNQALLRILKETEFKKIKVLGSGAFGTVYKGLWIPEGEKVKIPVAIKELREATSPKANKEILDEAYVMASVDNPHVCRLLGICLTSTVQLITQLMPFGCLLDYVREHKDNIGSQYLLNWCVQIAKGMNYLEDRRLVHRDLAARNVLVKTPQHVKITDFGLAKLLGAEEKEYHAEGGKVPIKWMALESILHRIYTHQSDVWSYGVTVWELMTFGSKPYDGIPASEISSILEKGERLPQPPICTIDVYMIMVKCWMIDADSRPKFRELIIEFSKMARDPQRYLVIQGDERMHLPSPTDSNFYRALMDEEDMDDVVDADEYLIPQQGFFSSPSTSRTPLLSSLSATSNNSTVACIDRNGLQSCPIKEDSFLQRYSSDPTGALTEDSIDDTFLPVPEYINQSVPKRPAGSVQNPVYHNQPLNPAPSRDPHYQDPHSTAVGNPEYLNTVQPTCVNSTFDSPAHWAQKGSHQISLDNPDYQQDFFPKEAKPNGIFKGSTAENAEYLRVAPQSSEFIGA
Structure (SMILES),composite z-score [1],composite z-score [2],composite z-score [3],z-score [4],composite z-score [5],composite z-score [6],composite z-score [7],composite z-score [8],composite z-score [9],composite z-score [10],composite z-score [11],z-score [12],composite z-score [13],composite z-score [14],composite z-score [15],composite z-score [16],composite z-score [17],composite z-score [18],composite z-score [19],composite z-score [20]
C=C[C@H](COC(C)=O)N(C(=O)OC(C)(C)C)S(=O)(=O)c1ccc(Br)cc1,0.0995,1.29,0.639,0.353 (inactive),0.619,0.484,0.517,0.507,0.717,0.838,0.4,-0.757,0.467,-0.159,-0.907,0.205,0.113,-0.0185,0.395,0.397
CN(C)CCCNC(=O)[C@@]1(c2ccc([N+](=O)[O-])cc2)CC(=O)N(C2CCCCC2)[C@@H]1c1ccc(CO)cc1,0.762,0.0157,0.759,0.315 (inactive),-0.105,-0.148,-0.364,0.156,-0.236,1.27,1.04,-1.77,-0.419,0.465,0.0617,-0.25,-0.408,-0.483,0.218,0.8
C[N+](C)(C)CCCCNC(=O)[C@H]1C[C@H]2C(=O)N[C@@H](Cc3ccccc3)C(=O)N2[C@H]1c1ccc(O)cc1,0.137,-0.0123,-0.0505,0.0946 (inactive),0.612,0.0215,0.231,0.953,1.22,0.859,-0.0021,-0.72,0.686,-0.494,0.565,-0.0944,0.442,0.0209,0.427,1.56
CO[C@H]1O[C@H](CO)[C@@H](OC(=O)Nc2ccc(Br)cc2)[C@H](OC(=O)c2cc3ccccc3[nH]2)[C@H]1OC(=O)c1cc2ccccc2[nH]1,1.23,0.165,0.24,-4.44 (inactive),1.19,1.28,0.408,0.579,0.0104,0.227,0.823,-3.51,-0.132,1.87,0.14,0.0775,-0.262,0.121,0.926,0.353
CC(=O)NCCCC[C@@H]1NC(=O)[C@@H]2C[C@H](C(=O)NCCCCCCNC(=O)CS)[C@H](c3cccc(OCCO)c3)N2C1=O,1.76,-0.0828,0.466,-0.289 (inactive),0.639,1.12,0.37,0.325,0.791,0.388,0.517,-0.938,0.221,0.572,0.361,0.0004,-0.142,-0.196,0.16,0.505
C=C(CCCC)/C(=C/C[C@@H](OC(C)=O)c1ccccc1OCCO)c1cnc2ccccc2c1,0.561,0.149,0.12,-0.397 (inactive),0.732,0.21,-0.321,0.417,-0.0491,1.33,0.75,-2.25,0.157,-0.0416,-0.418,-0.124,-0.0977,0.369,0.44,0.157
COc1ccc([Si](C)(C)[C@H]2[C@H](CC(=O)N3Cc4ccccc4C[C@H]3CO)O[C@@]3(C(=O)N(Cc4ccc(N5CCC5=O)cc4)c4ccccc43)[C@@H]2C)cc1,1.21,-0.283,0.51,-0.315 (inactive),1.15,0.972,1.11,1.44,1,1.28,1.37,-3.99,1.22,1.02,-0.89,0.0158,-0.144,1.65,1.45,0.548
O=C1O[C@H](c2ccccc2)[C@H](c2ccccc2)N2[C@H]1[C@@H](C(=O)NC[C@H](O)c1ccccc1)[C@]1(C(=O)Nc3ccccc31)[C@H]2c1ccc(OCCO)cc1,0.884,0.569,0.672,0.985 (inactive),0.745,1.23,-0.0151,0.464,0.289,0.286,1.38,-2.05,0.119,0.475,0.245,-0.0882,-0.167,0.0821,1.5,1.33
COC(=O)[C@@]1(Cc2ccc(F)cc2)[C@H]2c3cc(C(=O)N(C)C)n(Cc4nc5ccccc5[nH]4)c3C[C@H]2CN1C(=O)c1ccccc1,1.62,0.69,0.969,-1.62 (inactive),0.63,-0.136,0.314,0.296,-0.419,0.538,1.32,-0.494,-0.423,1.42,0.114,0.178,0.603,0.485,0.778,0.324
O=C1NC(=O)C2C1C=CC(C(O)c1cccc3ccccc13)N2Nc1ccccn1 (stereo not given),0.621,0.103,0.15,1.03 (inactive),0.522,0.233,0.688,0.857,0.31,0.924,0.355,0.496,0.326,-0.168,-0.477,-0.034,0.401,0.116,0.594,0.307
C=CCOC(=O)[C@H]1[C@@H]2C(=O)O[C@@H](c3ccccc3)[C@@H](c3ccccc3)N2[C@@H](c2ccc(OCCOC(=O)[C@@H]3C[C@@H]4C(=O)N5CCC[C@H]5C(=O)N4[C@@H]3c3cccc(OCCO)c3)cc2)[C@]12C(=O)Nc1ccccc12,1.19,-0.0198,0.0715,-0.978 (inactive),1.12,1.31,0.5,0.895,0.651,0.563,0.862,-1.24,0.91,0.551,0.0319,0.0079,0.0381,-0.378,0.834,1.34
